# Experimental data: the supplement of paper PMC6555819
# Assays:
# Test in all cases: PBM binding z-score (relative to random genomic background probes); higher = stronger binding; sequences stand for … in GC…GCGATTGACAGCGTAGAATGAAGG
# [1] = tested on: RARb homodimer (NR concentration 270 nM)
# Procedure, shortened: (§1)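 On custom Agilent 4×180K arrays, double-stranded probes with 34-nt variable regions carried direct-repeat seeds, single-nucleotide variants, half-site ablations or random human genomic background. Ligand-free nuclear receptor dimers were applied for 1 h, and binding was read with antibodies against each partner (one per run). Binding z-scores come from regression-normalized fluorescence, with the random background probes as reference.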
# [2] = tested on: RARg:RXRa (NR concentration 270 nM, RXRa partner concentration 90 nM)
# Procedure, shortened: as §1
# [3] = tested on: RARg homodimer (NR concentration 270 nM)
# Procedure, shortened: as §1
# [4] = tested on: RXRa DBDmut IVT, anti-RXR (DBD mutation: RXRa K156A/R161A, NR concentration 90 nM)
# Procedure, shortened: as §1
# [5] = tested on: RXRa homodimer (NR concentration 180 nM)
# Procedure, shortened: as §1
# [6] = tested on: THRa:RXRa (NR concentration 90 nM, RXRa partner concentration 90 nM)
# Procedure, shortened: as §1
# [7] = tested on: THRa homodimer (NR concentration 90 nM)
# Procedure, shortened: as §1
# [8] = tested on: VDR homodimer (NR concentration 270 nM)
# Procedure, shortened: as §1
Sequence,PBM binding z-score [1],PBM binding z-score [2],PBM binding z-score [3],PBM binding z-score [4],PBM binding z-score [5],PBM binding z-score [6],PBM binding z-score [7],PBM binding z-score [8]
TAGCCTAGGTCATTGGCCAGTATACCACGCGAAC,2.76,3.66,3.92,1.68,3.22,2.66,0.992,1.26
CATACAAGGTCAGCTAGGCCAGAGTAGGGACGGC,3.83,5.19,5.79,2.04,4.4,3.54,1.97,1.65
CCTCGGAGGACAGAAGGTCAGCGCTGTCCGCTTT,4.09,4.02,3.84,0.468,2.54,2.57,-0.027,0.0447
CCTAGGAGGACAGAAGGTCAGAGCTGTCCGCTTT,3.34,3.28,2.78,0.179,1.84,2.25,-0.21,-0.00238
GCTTGTAGATCAAGCTTAAGAAAGACTAAGCTAA,-1.31,-0.516,-0.459,-0.635,-0.645,-0.583,-1.48,-0.457
CCTACTGGGCCAAGGTCATTTATCAGTCAAAGCA,3.46,3.47,2.79,1.61,3.07,3.27,2.44,3.42
CATACAGGGTCAGCTAGGACAGAGTAGGGACGGC,3.14,4.21,4.66,1.58,3.74,3.54,1.31,1.19
TCATATAGGTAAACAGGCGAAAGTCCGTAAGTTA,0.187,0.299,-0.00353,1.36,0.859,0.323,-0.0757,0.216
CAAACTGGGTCACAGAGGTCAAAGTCCGTGCGTA,5.5,7.14,7.26,3.26,7.99,4.4,2.19,5.91
ATCTCTAGGGAAAGTTCAGTGAAAGATCGATAGA,2.2,2.01,2.11,1.12,1.21,0.605,0.0589,1.68
AGAACGAGGGCAATGAGTTGATAGCTCGGGTGGC,0.713,0.827,1.26,1.77,0.484,0.779,-0.312,2.69
CTACCAGGGTGAACAAGGTCGTTGATTACTATTC,1.69,1.59,0.976,0.927,1.85,3.28,1.27,2.42
AGAACGACGGCAATGAGTTGATAGCACGGGTGGC,-0.961,-0.245,-0.185,-0.402,0.0598,-0.626,-1.12,-0.0582
TAGCCTAGGTAATGGGCCAGTATACCACGCGAAC,-0.381,-0.234,-0.0696,-1.16,-0.0912,-0.354,-0.5,-0.715
ACAGACAGGCGATGAAGGTAACTCAGGCTATCAT,-0.109,-0.163,0.174,-0.246,-0.0483,0.512,-0.0858,-0.339
GCTATTAGTTGAACGGGCAACCGAATGATTCTCG,-0.0848,-0.133,0.229,0.557,-0.15,-0.33,-0.617,-0.439
TCGAGTAGGTTACCAATGCGGCATTCAGCTTTCT,-0.23,0.0889,0.12,0.365,0.498,-0.131,-0.859,-0.937
ATCTCTAGGTAACCAAGTTCTGTGAATGCCGAAC,0.202,0.225,0.194,-0.0032,0.246,0.718,0.76,0.355
AATACAGGGTCATCGTAGGCCAGAGTTCGCACAG,3.88,5.67,5.21,3.68,6.43,4.77,1.65,5.37
CAAACTAGGTCACGAAAGGTAAAAGTCGAATGAC,3.34,5.16,5.56,2.02,4.2,4.18,1.49,0.85
ATCTCTAGGTGACCAAGTTCAGTGAATGCCGAAC,1.77,1.24,1.38,0.521,0.867,1.5,0.429,2.22
TCTAGTTGGTCAAAGGACACACACTCGAAATGCG,1.99,1.75,2.29,1.09,1.12,1.59,1.14,0.435
CGTCAAAGTTCAACTAAGGTATCGTAAAGCACGC,4.26,5.92,6.75,4.68,5.21,4.92,0.41,4.04
ATATGTAAGTTACATCCGGGTCATTCAGGCTATG,2.56,1.71,1.21,1.07,2.15,3.43,2.33,3.16
CCTATTAGTTGACCATAAGGCCAACCGAAGCTCG,1.68,0.941,0.942,0.893,0.779,2,1.89,1.06
CGGACTGGGGCATAAGGTTACCATAAGCCAGCCC,1.94,1.83,1.21,-0.836,1.29,2.18,1.39,-0.454
ACTAGCAGGCCAAGGGACACTCAAGATTAGTCCG,0.745,0.424,0.835,-0.24,-0.0147,-0.112,-0.143,-0.433
GCTAGTTGGTCAGTAAAAGGTCACACTCCGGTCG,5.07,5.14,4.48,0.827,5.23,3.58,2.19,1.59
CCTATTAGTTGACCATAAGGGCAACCCAAGCTCG,2.32,1.44,1.19,0.764,0.835,2.07,1.53,1.28
